High-throughput results from PubChem.
BoNT A protease = BoNT/A light chain protease inhibitors, primary screen, biochemical, flow cytometry, MLPCN library; multiplex microsphere protease substrate cleavage; Botulinum neurotoxin type A light chain protease (Clostridium botulinum A str. ATCC 3502); AID 588499, 2011; 360,000 compounds, 0.17% hits; inhibition, % at 10 µM; note: plate controls were buffer without enzyme for full effect and enzyme alone for no effect
MazEF act = activators of E. coli MazEF toxin-antitoxin RNase, primary screen, biochemical, fluorescence, uHTS; FAM/BHQ RNA-DNA oligo cleavage fluorescence, 5 h; activation, % at 20 µM; 350,000 compounds, 0.32% hits; in the data active = activation above about 50%
PfHsp40 rescue = rescue of yeast from PfHsp40 toxicity, primary screen, S. cerevisiae, ATP luminescence | growth rescue, % at 12.5 µM | 340,000 compounds, 0.68% hits | S. cerevisiae expressing PfHsp40, growth rescue | AID 504582, 2011; in the data active = growth rescue above about 28%, passing the limit was not always enough; inconclusive = no clear call, values can overlap the other calls;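 note: yeast W303a lacking pdr1 and pdr3 grown in galactose medium; growth measured after three days at 30 °C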
Bead autofluor = counter-screen for toxin protease inhibitors: compound fluorescence; compound autofluorescence counterscreen, microsphere flow cytometry; active compounds read high; fluorescence intensity (no concentration beside the values); 360,000 compounds, 3.1% hits; in the data active = fluorescence intensity above about 16000; inconclusive = no clear call, values can overlap the other calls
Anthrax LF inh2 = Bacillus anthracis LF protease inhibitors, primary screen, biochemical, multiplex microsphere, MLPCN library. inhibition, % at 10 µM. Lethal factor (Bacillus anthracis), P15917. 360,000 compounds, 0.12% hits. multiplex microsphere protease cleavage assay; note: plate controls were buffer without enzyme for full effect and enzyme alone for no effect
BoNT F protease = BoNT/F light chain protease inhibitors, primary screen, biochemical, flow cytometry, MLPCN library | 360,000 compounds, 0.22% hits | inhibition, % at 10 µM | Botulinum neurotoxin type F light chain protease (Clostridium botulinum) | Multiplex microsphere protease cleavage assay; in the data active = inhibition above about 35%, passing the limit was not always enough; inconclusive = no clear call, values can overlap the other calls; note: plate controls were buffer without enzyme for full effect and enzyme alone for no effect
Numbers without * were called inactive; u = inconclusive; x = no result given. A selection: hits, their analogues and other compounds. The true share with any hit is near 4.3%. Cut-off read from the data, not from the text of the source, unless noted: active = inhibition above about 30%; inconclusive = no clear call, values can overlap the other calls; inactive = below that.

SMILES | BoNT A protease | MazEF act | PfHsp40 rescue | Bead autofluor | Anthrax LF inh2 | BoNT F protease
CCN(CC)c1ccc2cc(C(N)=O)c(=O)oc2c1 | 0 | -15 | 0 | 7078 | 2 | -2
COc1cccc(N2CCN(Cc3ccc(Cl)cc3)CC2)c1 | 0 | -11 | 0 | 10809 | -8 | -14
CCSC1=C(C#N)C2(CCCCC2)C(C#N)C(=O)N1 (stereo unspecified) | u | 11 | 0 | 20210* | 1 | 2
CCCN(CCC)CCCNC(=O)C1CCC(CNS(=O)(=O)c2cccc3nsnc23)CC1 (stereo unspecified) | 1 | 12 | -2 | 5297 | -4 | 5
O=C1C2CC=CCC2C(=O)N1c1n[nH]c(CCc2ccccc2)n1 (stereo unspecified) | u | -3 | -1 | 18666* | -5 | 7
CCCCCCN1N=C(C)C(C(=O)c2ccc(Cl)cc2)C1=O (stereo unspecified) | 3 | 3 | 519* | 3226 | 4 | 5
Cc1ccc2[nH]c(=O)c(CN(CCO)C(=O)N(C)C)cc2c1 | -6 | -2 | 0 | 17576* | -2 | -8
CCn1c(C)cc(C=C2C(=O)c3ccccc3C2=O)c1C | 7 | 79* | -1 | 2287 | 3 | -1
COc1ccc2cnn(-c3ccccc3C)c(=O)c2c1OC | -2 | 7 | 136* | 3912 | -3 | -32
Cc1ccc(C(=O)Nc2cccc(-c3cnc4ccccc4n3)c2)cc1 | 2 | 5 | 1 | 5719 | 2 | 3
Cc1sc2ncnc(SCC(=O)NC3CC3)c2c1C | -2 | -3 | 1 | 24257* | 2 | -3
CCOc1cc(N2CCOCC2)c(OCC)cc1NC(=O)COc1ncnc2ccccc12 | -1 | -5 | 0 | 19880* | -6 | -4
CCCOc1cccc(-c2nn(-c3ccccc3)cc2/C=C(\C#N)C(=O)NCCCn2ccnc2)c1 | 9 | -26 | 45* | 3465 | 1 | -9
Cc1ccc(S(=O)(=O)NC2(C(=O)O)CCCCC2)cc1 | -2 | 3 | -2 | 23381* | -1 | -2
CCCCN1/C(=C/c2ccc3ccccc3[n+]2CC)Sc2ccccc21 | 24 | -92 | 128* | 13406 | 20 | 0
CN(CCCNC(=O)C1CCC(=O)N1Cc1ccccc1Cl)c1ccccc1 (stereo unspecified) | 1 | -3 | 0 | 16389* | -1 | 1
Cc1ccc2cc(C#N)c(N3CCCC3)nc2c1C | 7 | -17 | 0 | 4035 | 9 | -15
O=C(NC1CCCCCCC1)c1ccc2c(c1)OCO2 | -1 | -4 | 1 | 3642 | 1 | -6
CCCc1cc(C(=O)OC)c(NC(=O)OCC)s1 | u | -11 | 0 | 18061* | -12 | 11
CCOc1ccc(C(=O)Nc2ccc(NC(=O)c3ccco3)c(Cl)c2)cc1Br | u | 28 | -1 | 22914* | -2 | 0
Cn1c(=O)c2c(nc(Br)n2Cc2ccccc2Cl)n(C)c1=O | 0 | 1 | 0 | 4659 | -7 | 8
CC1CN(CCN2CC(C)N(C=O)CC2C)C(C)CN1C=O (stereo unspecified) | 0 | 6 | 2 | 2876 | 3 | -9
Fc1ccc(-c2nnc(Cc3nnc(-c4ccc(F)cc4)o3)o2)cc1 | 2 | 12 | 0 | 22771* | 0 | 3
Cc1nc2cc(-c3ccc(Cl)cc3)nn2c(C)c1CCC(=O)NCc1ccco1 | -1 | -3 | 0 | 5867 | 0 | -18
Cc1ccc(NC(=O)CSc2nnc(-c3ccncc3)n2C)cc1C | u | 1 | 0 | 20661* | -3 | -6
O=C(c1ccc(F)cc1)c1cc2ccccc2o1 | -1 | 8 | 0 | 24066* | -2 | 1
CCS(=O)(=O)N1Cc2ccccc2CC1C(=O)Nc1ccc(C)cc1 (stereo unspecified) | 1 | 2 | 0 | 22120* | 0 | -1
O=C(CCc1ccccc1)n1nc(-c2ccccc2)nc1NCc1ccco1 | -3 | 0 | 0 | 23164* | -5 | -4
O=C(Cn1c(=O)n(CC(=O)N2CCCCC2)c(=O)c2sccc21)NCc1ccccc1 | -1 | 0 | 1 | 5127 | -2 | 6
